# Screens deposited in PubChem by National Center for Advancing Translational Sciences (NCATS).
# In the library only some 3% were active in any assay of this set; here they are far more common.
# USP1 inh = Inhibitors of USP1/UAF1: Primary Screen; Ubiquitin carboxyl-terminal hydrolase 1 (Homo sapiens), O94782; recombinant USP1/UAF1, Ub-Rhodamine cleavage fluorescence; Potency, µM (highest dose often 57.1 µM), for the others: top-dose activity change, negative = inhibition, usual class: inhibitors; 390,000 tested, 0.23% active; AID 743255, 2014; also: % is scaled to controls: 0 for no effect and ±100 for the full control effect; nearly all actives have a fitted effect of over 60% in size
#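 USP1/UAF1 complex at 1 nM was preincubated with compound for 15 min at room temperature, then Ub-Rho substrate (150nM final) was added. Fluorescence (480/540 nm) was read kinetically, 6 reads every 60 seconds.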
# VDR inh = Inhibitors of the vitamin D receptor (VDR): qHTS | VDR-SRC2-3 peptide fluorescence polarization, 2 h | Potency, µM, for inactives: max response, negative = inhibition, hits mostly inhibitors | 400,000 tested, 0.93% active | Vitamin D3 receptor (Homo sapiens), P11473; also: % is scaled to controls: 0 for no effect and ±100 for the full control effect
#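 Signal is fluorescence polarization, reporting how far test compounds block the interaction of VDR with the SRC2-3 coregulator peptide after a 2 h room-temperature incubation.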
# PTAP TSG101 blk = qHTS Assay for Iinhibitors of HIV-1 Budding by Blocking the Interaction of PTAP/TSG101 | Tumor susceptibility gene 101 protein (Homo sapiens), Q99816 | Fluorescence polarization, FITC-PTAP peptide / Tsg101 binding | Potency, µM (series often up to 115 µM), for the others: at the highest dose activity change, negative = inhibition, most hits filed as inhibitors | 340,000 tested, under 10 active | AID 493005, 2010; active = well fitted inhibition curve with a large enough effect in the main read-out, with a control signal flat, not every such curve was filed as active; inconclusive = small, poorly fitted or top-dose-only effect, or effect the other way, or a change in a side signal; inactive = no such curve, though single readings can be large or run the other way; also: % of control where 0% means no effect
#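 Compounds were pin-transferred onto Tsg101 binding domain (10 uM final) in HEPES pH 7.5 buffer, then FITC-PTAP peptide was added at 50 nM final. After 20 min at RT, polarization reported peptide displacement across a qHTS concentration series.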
# KAT2A inh = qHTS Assay for Inhibitors of GCN5L2. Histone acetyltransferase KAT2A (Homo sapiens), Q92830. GCN5L2 HAT assay, ThioGlo1 CoA-SH fluorescence. AID 504327, 2011. Potency, µM (series often up to 58.9 µM), for inactives: at the top dose activity change, negative = inhibition, actives largely listed as inhibitors. 390,000 tested, 0.21% active; also: % is scaled to controls: 0 for no effect and ±100 for the full control effect
# Target sequence (Q92830 whole entry, looked up): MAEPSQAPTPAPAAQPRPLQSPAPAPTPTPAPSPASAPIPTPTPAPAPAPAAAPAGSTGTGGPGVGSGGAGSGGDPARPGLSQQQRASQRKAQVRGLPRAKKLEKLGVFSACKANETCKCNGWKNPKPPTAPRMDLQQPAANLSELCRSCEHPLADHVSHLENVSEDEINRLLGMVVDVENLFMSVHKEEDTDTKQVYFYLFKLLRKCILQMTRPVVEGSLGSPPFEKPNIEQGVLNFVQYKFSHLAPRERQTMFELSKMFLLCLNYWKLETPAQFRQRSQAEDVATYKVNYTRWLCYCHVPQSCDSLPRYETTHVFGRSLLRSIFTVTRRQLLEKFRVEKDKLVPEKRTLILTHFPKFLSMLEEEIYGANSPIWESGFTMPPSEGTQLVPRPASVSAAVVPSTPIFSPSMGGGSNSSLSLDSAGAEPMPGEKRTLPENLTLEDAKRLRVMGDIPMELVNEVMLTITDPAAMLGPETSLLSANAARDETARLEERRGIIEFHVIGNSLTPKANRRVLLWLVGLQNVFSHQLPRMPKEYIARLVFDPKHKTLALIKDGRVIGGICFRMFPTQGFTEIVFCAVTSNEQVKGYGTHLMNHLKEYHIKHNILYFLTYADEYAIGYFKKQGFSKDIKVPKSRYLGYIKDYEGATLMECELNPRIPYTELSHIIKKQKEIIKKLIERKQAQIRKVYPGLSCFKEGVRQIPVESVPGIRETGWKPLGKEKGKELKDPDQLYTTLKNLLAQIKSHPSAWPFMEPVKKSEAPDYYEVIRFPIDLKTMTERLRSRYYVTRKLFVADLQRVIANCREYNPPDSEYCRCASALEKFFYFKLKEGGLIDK
#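 Preincubate 20nM GCN5L2 with compound 15 min, RT → add 50uM ThioGlo1 + 75uM H3(1-25) + 70uM acetyl-CoA → read fluorescence 0 and 20 min. Primary qHTS; fluorescent artifacts likely.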
# PLK1 PBD block = qHTS for Inhibitors of PLK1-PDB (polo-like kinase 1 - polo-box domain): Primary Screen. Plk1 PBD binding of FITC phosphopeptide, fluorescence polarization. Potency, µM, without a hit: max response, negative = inhibition, actives largely listed as inhibitors. 360,000 tested, 2.8% active; also: series mostly up to about 57 µM; % is scaled to controls: 0 for no effect and ±100 for the full control effect; nearly all actives have a fitted effect of over 65% in size
# An asterisk follows results filed as active; ? = inconclusive; · = no result given. Unless noted, calls follow the shape of the dose curve; as a rule, active = well fitted curve in the direction sought with a large enough effect; inconclusive = small, poorly fitted or top-dose-only effect, or another doubt; inactive = no such curve, though single readings can be large; an effect the other way counts as inactive or inconclusive. Potency is read from the fitted curve at half-maximal effect.
SMILES,USP1 inh,VDR inh,PTAP TSG101 blk,KAT2A inh,PLK1 PBD block
COc1ccc2nc(NC(=S)N(C)C)sc2c1,-13%,?,-1%,-3%,5.3µM*
CCC(=O)N1CCc2cc(CNS(=O)(=O)c3ccc(NC(=O)CC(C)C)cc3)ccc21,-14%,11%,·,-6%,·
Cc1ccc(Nc2nc3ccccc3o2)cc1F,-13%,?,-2%,-1%,3µM*
COc1ccc(Br)cc1S(=O)(=O)Nc1ncccc1C,-17%,0%,-3%,-1%,30µM*
COC(=O)CCC(=O)OC1(C)C(=O)C2=CN(CCCOC(C)C)C(c3ccc(OC)cc3)=CC2=C(Br)C1=O (stereo unspecified),28µM*,?,-20%,-16%,?
COc1cccc(Cn2c(=O)cnc3cnc(OCc4ccccc4)nc32)c1,·,-5%,·,-11%,·
COc1ccccc1NC(=O)CCCCCN1C(=O)c2cccc([N+](=O)[O-])c2C1=O,-2%,-12%,-5%,-3%,-15%
COc1cccc(C(=O)NCC(c2ccc3c(c2)OCO3)N2CCN(C)CC2)c1 (stereo unspecified),-11%,2%,·,0%,·
O=C1CCN2C=Nc3cccc4ccc1c2c34,28µM*,-16%,?,?,3.8µM*
COc1cc(CN2CCNC(=O)C2CC(=O)N(C)Cc2cccnc2)cc(OC)c1 (stereo unspecified),-14%,-24%,-2%,-8%,15µM*
COc1ccc(C(=O)O)cc1S(N)(=O)=O,-3%,-12%,2%,-1%,5%
O=C(C1CCN(c2ncnc3c2nc2n3CCCCC2)CC1)N1CCN(c2ccccc2)CC1,-19%,19%,·,-3%,·
c1ccc2c(c1)SCc1c-2[nH]c2ccccc12,·,10µM*,·,22µM*,·
O=C(NNS(=O)(=O)c1ccccc1Cl)C1COc2ccccc2O1 (stereo unspecified),-21%,-13%,-1%,0%,19µM*
Cc1cc(Nc2cccc(C(F)(F)F)c2)nc2ccc(NC(=O)Cc3ccc(Cl)cc3)cc12,?,9%,·,-13%,·
Cc1cccc(NC(=O)c2ccccc2O)c1C,-10%,0%,-7%,0%,-1%
Cc1ccc(S(=O)(=O)/N=C2/NC(=O)/C(=C\c3ccccc3)S2)cc1,?,79µM*,-7%,?,24µM*
COc1ccc(-c2csc(/C(C#N)=C\c3ccc(O)c([N+](=O)[O-])c3)n2)cc1OC,-8%,2%,-8%,?,27µM*
CN1CCN(S(=O)(=O)c2ccc(Cl)s2)CC1,-24%,9%,-4%,0%,2%
Cc1nn(-c2ccccc2)c(Cl)c1/C=C(/CC(=O)O)c1nc2ccccc2s1,-14%,3%,-7%,·,-11%
CN1CCc2c(sc3c2C(=O)NC(c2ccc(OC(=O)c4ccccc4)cc2)N3)C1 (stereo unspecified),-22%,45µM*,·,-13%,·
CCOc1cccc(/C=N/NC(=S)Nc2ccccc2[N+](=O)[O-])c1O,-20%,-14%,0%,1%,1%
CC(C)Sc1nc(N)c2c3c(sc2n1)CN(C)CC3,-12%,11%,-1%,-1%,27µM*
CC[C@@H]1C=C(C(=O)O)[C@H](c2ccc(OC)c(OC)c2)N1S(=O)(=O)c1ccc(C)cc1,-5%,-9%,3%,0%,-22%
O=C(NC1CC(=O)N(c2ccccc2)C1)c1cccs1 (stereo unspecified),11%,6%,·,-2%,·
SMILES,USP1 inh,VDR inh,PTAP TSG101 blk,KAT2A inh,PLK1 PBD block
COc1ccc(CCNC(=O)c2cccc(-n3c(C)nc4cccnc43)c2)cc1OC,9%,14%,·,1%,·
CC(=O)Nc1ccc(S(=O)(=O)NNc2ccc([N+](=O)[O-])cc2)cc1,-13%,89µM*,-2%,-8%,?
C/C=C/Cn1c(SCc2ccccc2)nc2c1c(=O)[nH]c(=O)n2C,-12%,?,-3%,-1%,24µM*
CCOC(=O)c1c(NC(=O)C(C)Oc2ccc(Cl)c(C)c2)sc2c1CCCC2 (stereo unspecified),12%,79µM*,·,-3%,·
O=C1C=CC2(C=C1)O[C@H](Cc1ccccc1)[C@@H](Cc1ccccc1)O2,-20%,14µM*,2%,·,9.5µM*
COC(=O)c1c(NC(=O)CN(C)CC(=O)Nc2ccc(C)cc2)sc2c1CCC(C)C2 (stereo unspecified),-21%,-3%,-7%,-4%,4%
NS(=O)(=O)c1ccc(-c2ccc(/C=C3\C(=O)Nc4ccccc43)o2)cc1,·,·,·,-10%,·
Cc1ccc(-c2ccnc3nc(-n4cccc4)nn23)o1,-19%,?,7%,4%,4.7µM*
COc1ccc(S(=O)(=O)N2CCCCCC2)cc1NC(=O)CCNC(=O)c1ccccc1Cl,-17%,·,·,·,7%
O=C(NC1c2ccccc2-c2ccccc21)N1CCCCC1,1%,-1%,2%,-7%,5%
CC(=O)c1ccc(NC(=S)Nc2cccc(S(=O)(=O)Nc3c(C)n(C)n(-c4ccccc4)c3=O)c2)cc1,-21%,-1%,0%,-8%,24µM*
O=C(O)CCCCCN1C(=O)/C(=C/c2cn(-c3ccccc3)nc2-c2cccs2)SC1=S,?,-4%,?,·,27µM*
CCN(CC)S(=O)(=O)c1ccc(C)c(NC(=S)N2CCN(c3ccccn3)CC2)c1,-12%,-1%,-5%,-6%,30µM*
COc1ccc(N2CC(C(=O)Nc3nnc(SCC(=O)NCC4CCCO4)s3)CC2=O)cc1 (stereo unspecified),-12%,?,0%,·,30µM*
COc1cc2c(cc1NC(=O)CSc1ccc(C)cc1)oc1ccccc12,-13%,27%,-4%,-9%,-5%
COc1ccc(NC(=O)c2cccc(C(=O)Nc3ccc(OC)cc3)n2)cc1,·,·,·,-2%,·
O=[N+]([O-])c1cccc(-c2nc3ccc([N+](=O)[O-])cc3[nH]2)c1,-16%,32µM*,-4%,-8%,9.5µM*
Cc1ccc(NS(=O)(=O)N(C)C)cc1,2%,10%,-4%,-1%,-5%
COC(=O)C(Cc1c[nH]c2ccccc12)NC(=O)COc1ccc(Cl)cc1Cl (stereo unspecified),?,-9%,·,-1%,·
O=C(Cn1c(=O)sc2ccccc21)NCc1ccccn1,-5%,-21%,-1%,-12%,21µM*
COCc1cc(C)nc(OCC(=O)N/N=C/c2ccc(OC)c(OC)c2)c1C#N,-12%,-2%,0%,-11%,-21%
CC(C)NC(=O)C1(C)CSCC(=O)N1Cc1cccc(C(F)(F)F)c1 (stereo unspecified),·,·,·,·,-1%
